# TRPV1 potentiator – HTS Assay for Compounds that Act as Potentiators of the Vanilloid Receptor 1. Transient receptor potential cation channel subfamily V member 1 (Homo sapiens), Q8NER1. TRPV1-expressing cells, Fluo-8 calcium influx, capsaicin EC20 potentiation. potentiation, % at 8.33 µM. 320,000 tested, 0.02% active; in the data active means potentiation above about 80%; inconclusive means between about 30% and that limit; further: 0% is about no effect
#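 Fluo-8 calcium influx in TRPV1-expressing cells, kinetic read (ex 480/em 520 nm). Compound added and read 3 min for agonist activity, followed by capsaicin at EC20 final and 2 min further read for enhancement.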
# D1 ag – Allosteric Agonists of the Human D1 Dopamine Receptor: qHTS | D(1A) dopamine receptor (Homo sapiens), P21728 | HEK293 T-REx D1 cells, calcium flux, agonist mode | activation, % at 2 µM | 360,000 tested, 1% active; in the data active means activation above about 30%; further: 0% is about no effect
#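 Agonism was scored from calcium flux recorded over 180 s (1 read/s) after pintool compound addition, following a 10-cycle baseline. Cells were inducible force-coupled HEK293 TREx D1, plated overnight at 30 C and loaded with no-wash calcium dye.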
# D1 potentiator – Potentiators of Human D1 Dopamine Receptor: qHTS | HEK293 TREx D1 cells, calcium flux, dopamine EC20 potentiation | potentiation, % at 10 µM | 360,000 tested, 0.036% active | AID 504651, 2011; in the data active means potentiation above about 30%; further: 0% is about no effect
# D1 antag – Antagonist of Human D 1 Dopamine Receptor: qHTS. D(1A) dopamine receptor (Homo sapiens), P21728. AID 504652, 2011. HEK293 TREx D1 cells, calcium flux, dopamine EC80; active compounds read low. 360,000 tested, 3.2% active. activity change, negative = inhibition, % at 10 µM; in the data active means activity change below about -30%; further: on the % scale 0 is the no-effect control and ±100 the full control effect
#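 After overnight tetracycline induction at 30 C, force-coupled D1 HEK293 cells took up a no-wash calcium dye at room temperature. Compounds were added and monitored 180 s, and the response to EC80 dopamine was then recorded.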
# TRPV1 agonist – HTS Assay for Compounds that Act as Agonists of the Vanilloid Receptor 1; Transient receptor potential cation channel subfamily V member 1 (Homo sapiens), Q8NER1; TRPV1-expressing cells, Fluo-8 calcium influx, agonist mode; activation, % at 8.33 µM; 320,000 tested, 0.19% active; in the data active means activation above about 80%; inconclusive means between about 30% and that limit; further: 0% is about no effect
#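 Fluo-8 calcium influx in TRPV1-expressing cells, kinetic read (ex 480/em 520 nm). Compound added and read 3 min for agonist activity, followed by capsaicin at EC20 final and 2 min further read for enhancement.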
# Starred values were filed as active, the others as inactive; ? = inconclusive; . = no result given. In the library only some 4.2% were active in any assay of this set; here they are far more common.
SMILES,TRPV1 potentiator,D1 ag,D1 potentiator,D1 antag,TRPV1 agonist
O=[N+]([O-])c1ccc(-c2csc(Nc3ccccc3)[n+]2Cc2ccccc2)cc1,1,5,-5,-41*,-5
CN(C)CCCNc1nc2sc3c(c2c(=O)n1CCc1ccccc1)CCCCC3,24,59*,-3,-24,4
COc1ccc(S(=O)(=O)N2CCN(S(=O)(=O)c3ccc(OC)cc3)CC2)cc1,.,-1,2,-5,.
O=C1NC(=O)[C@@H]2C3c4ccccc4C=CN3[C@H](C(=O)c3cccs3)[C@H]12 (stereo not given in full),16,4,-10,-70*,-4
Fc1ccc(COc2ccc3ccccc3c2CNc2nn[nH]n2)cc1,13,3,9,6,3
c1cncc(CSc2ccc(-c3ccc4c(c3)OCO4)nn2)c1,?,6,-3,-39*,7
Cc1cc(OC(=O)c2cc(-c3ccc4c(c3)OCCO4)on2)ccc1Cl,.,11,-2,-36*,.
CSCCC(NS(=O)(=O)c1ccc(C)cc1)C(=O)Nc1ccc(C)cn1 (stereo not given),-6,0,1,-1,11
CCCCCOc1ccc(NC(=O)C2OC3OC(C)(C)OC3C3OC(C)(C)OC23)cc1 (stereo not given),-3,2,2,18,-3
Cc1ccc(OCCCCNC2CCCCC2)c(C)c1,7,57*,-5,-19,-5
COc1ccc(N(C)C(=O)c2cc(S(=O)(=O)N3CCc4ccccc43)cn2C)c(OC)c1,.,0,-4,-55*,.
O=S(=O)(c1ccc2c(c1)OCCO2)N1CCN(S(=O)(=O)c2ccc(Cl)cc2F)CC1,.,7,-5,2,.
CCOc1cccc(CC(=O)N2CCc3c([nH]c4ccccc34)C2c2ccc(Cl)cc2)c1OCC (stereo not given),.,2,-3,-86*,.
Cc1nnc(NC(=O)CSc2nc3ccccc3o2)s1,14,1,5,-1,2
CCC(=O)Oc1ccc(-c2nc3ccccc3c(=O)o2)cc1,.,2,-2,-3,.
Cc1ccccc1NC(=O)CSc1nc(-c2ccc(F)cc2)nc2c1Cc1ccccc1O2,.,0,-5,-25,.
CN(C)c1ccc(/C=C2\SC(=S)N(Nc3ncc(C(F)(F)F)cc3Cl)C2=O)cc1,24,168*,-13,-63*,20
COc1ccc(S(=O)(=O)N2CCC(Oc3cccc(C(F)(F)F)c3)CC2)cc1OC,.,0,3,-36*,.
CC(Cc1cccnc1)NC(=O)c1cc(COc2ccc(F)cc2Cl)on1 (stereo not given),-8,10,-10,-34*,4
Cc1cccc(N2CCN(CC(O)COc3ccccc3Cl)CC2)c1 (stereo not given),?,15,-9,-33*,0
CCOc1ccc(NC(=O)c2nnn(-c3ccc(F)c(Cl)c3)c2C)cc1,.,1,0,-3,.
COc1ccc(C(=O)NCc2ccc3c(c2)CCN3C(=O)c2ccccc2)cc1,.,0,1,-3,.
COc1ccc(CCNC(=O)C2(C)CCC(=O)N2Cc2ccc(F)cc2Cl)cc1OC (stereo not given),4,0,-2,-33*,1
COc1ccc(NCc2cc3cc4c(cc3n(CC(=O)Nc3cccc(F)c3)c2=O)OCO4)cc1,.,153*,4,-5,.
CCn1c2ccccc2c2cc(CNCc3ccc(OC)cc3OC)ccc21,22,94*,-4,-28,-3
SMILES,TRPV1 potentiator,D1 ag,D1 potentiator,D1 antag,TRPV1 agonist
CC(=O)c1cccc(NC(=O)COC(=O)c2ccc3c(c2)OCO3)c1,9,9,.,-31*,4
Cc1ccc(C(=O)Nc2ccc3cn[nH]c3c2)cc1S(=O)(=O)N1CCOCC1,11,2,-5,-1,92*
Cc1ccccc1Nc1nc(C#N)nc(NC2CCCC2)n1,.,3,-5,-13,.
CCCCn1cnc2c(c(-c3ccccc3)c(-c3ccccc3)n2Cc2ccco2)c1=N,-1,47*,-8,-3,9
O=C(CBr)N1CCc2ccccc2C(c2ccccc2)C1 (stereo not given),-10,0,2,-7,9
CCC(C)(C)NC(=O)CN(C(=O)c1snc(C(N)=O)c1N)c1ccc2c(c1)OCCO2,3,1,-8,8,2
COc1ccc2c(c1)sc1ncc(C(=O)NCc3cccc(Cl)c3)c(=O)n12,.,0,-4,15,.
Cc1cnc(C(=O)Nc2ccc(F)cc2)cn1,-24,3,-3,-1,?

# Bioassay records (PubChem BioAssay)
